Test results as given in PubChem BioAssay (NCATS).
Results filed as inconclusive are left out. Calls of active or inactive are those of the source. Calls follow the shape of the dose curve; as a rule, active = well fitted curve in the direction sought with a large enough effect; inconclusive = small, poorly fitted or top-dose-only effect, or another doubt; inactive = no such curve, though single readings can be large; an effect the other way counts as inactive or inconclusive.

Assays:
[1] = Cellular Toxicity (caspase-3) Mesangial (AID 660); details: mesangial cells, normalized: DMSO 0%, 100 µM tamoxifen 100%; at 91.7 µM (top of the series);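 also: combined caspase 3 and 7 activity read by Caspase-Glo luminescence; cells exposed to compound for 16 h before the caspase read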
Outline: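 AC50 values come from Hill-equation fits of caspase 3/7 activation, measured as Caspase-Glo luminescence in human glomerular mesangial cells exposed to compound for 16 h at 37 °C; 100% set by 100 uM tamoxifen.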

[2] = Cellular Toxicity (caspase-3) SK-N-SH (AID 661);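 also: 0% = DMSO basal and 100% = 10 µM staurosporine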
Outline: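 Apoptosis readout in SK-N-SH neuroblastoma: Caspase-Glo 3/7 luminescence following 16 hr treatment in complete culture medium. Normalization used DMSO and 10 uM staurosporine controls.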

[3] = Cellular Toxicity (caspase-3) H-4-II-E (AID 663); details: H-4-II-E rat hepatoma, scaled: DMSO 0%, 100 µM tamoxifen 100%; at 92.2 µM (top of the series);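 also: cells exposed to compound for 16 hr before readout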
Outline: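 H-4-II-E rat hepatoma, 1500 cells/well, 5 hr settle at 37 °C; compound 16 hr, 37 °C, complete medium; Caspase-Glo 3/7, 20 min RT; luminescence. DMSO = 0%, 100 uM tamoxifen = 100%; Hill-equation AC50.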

[4] = Cellular Toxicity (caspase-3) Hek293 (AID 664); details: HEK293 caspase-3 activation, DMSO = 0%, 100 µM tamoxifen = 100%; at 92.2 µM (top of the series);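 also: cells exposed to compound for 16 h at 37 °C before readout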
Outline: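 Apoptosis readout: Caspase-Glo 3/7 signal in human HEK293 cells following 16-hour compound incubation. Responses scaled between DMSO baseline and 100 uM tamoxifen.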

[5] = Cellular Toxicity (caspase-3) N2a (AID 665);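 also: compound exposure lasted 16 h at 37 °C before readout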
Outline: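 Concentration-response qHTS: compound-induced caspase-3/7 luminescence in N2a cells (16 h, 37 °C), relative to DMSO and 10 uM staurosporine controls; AC50 obtained using the standard Hill equation.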

[6] = Cellular Toxicity (caspase-3) Renal Proximal Tubule (AID 667); details: Potency: caspase-3 activation;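 also: cells exposed to compound for 16 hours at 37 °C before detection; 0% = DMSO basal and 100% = 10 µM staurosporine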
Outline: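 In qHTS format, rat primary proximal tubule cells seeded at 1000 per well are exposed to compounds for 16 hours at 37 °C. An increase in Caspase-Glo 3/7 luminescence indicates caspase activation.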

[7] = Cell Viability - LYMP2-001 (AID 921);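 also: cells exposed to compound for 24 h at 37 °C; 0% = DMSO only and full inhibition = tetraoctylammonium bromide control wells; nearly all actives have a fitted effect of over 70% in size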
Outline: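 qHTS, 1536-well; lymphoblastoid cells, 24 hr compound, 37 C; ATP by CellTiter-Glo, 30 min RT; luminescence; Hill-fit AC50.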

[8] = Cellular Toxicity (caspase-3) NIH 3T3 (AID 666);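 also: caspase signal read after 16 h compound exposure; 0% = DMSO basal and 100% = 100 µM tamoxifen stimulation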
Outline: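 Activity: caspase-3/7 induction, NIH 3T3 cells, 16 hr treatment at 37°C, luminescent Caspase-Glo detection; AC50 via Hill equation.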

[9] = molecular target: Cytochrome P450 3A4 (Homo sapiens) (UniProt P08684); assay: qHTS Assay for Inhibitors and Substrates of Cytochrome P450 3A4 (AID 884); also: % is scaled to controls: 0 for no effect and ±100 for the full control effect; nearly all actives have a fitted effect of over 50% in size
Outline: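 Luminescent readout of luciferin produced by CYP3A4 (20 nM) dealkylation of Luciferin-PPXE, 25 uM (its KM). NADPH-driven reaction ran 60 min at RT after 10 min compound preincubation; data scaled to 57 uM ketoconazole as 100% inhibition.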

[10] = molecular target: Cytochrome P450 3A4 (Homo sapiens) (UniProt P08684); assay: qHTS Assay for Activators of Cytochrome P450 3A4 (AID 885); also: nearly all actives have a fitted effect of over 65% in size
Outline: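 Luminescent readout of luciferin formed from 25 uM Luciferin-PPXE (KM level) by 20 nM CYP3A4 in 200 mM KPO4, with 60 min NADPH-driven reaction at room temperature after 10 min compound exposure. Ketoconazole (57 uM) defined 100% inhibition.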

Sequence of Cytochrome P450 3A4 (Homo sapiens) (P08684 whole entry, looked up): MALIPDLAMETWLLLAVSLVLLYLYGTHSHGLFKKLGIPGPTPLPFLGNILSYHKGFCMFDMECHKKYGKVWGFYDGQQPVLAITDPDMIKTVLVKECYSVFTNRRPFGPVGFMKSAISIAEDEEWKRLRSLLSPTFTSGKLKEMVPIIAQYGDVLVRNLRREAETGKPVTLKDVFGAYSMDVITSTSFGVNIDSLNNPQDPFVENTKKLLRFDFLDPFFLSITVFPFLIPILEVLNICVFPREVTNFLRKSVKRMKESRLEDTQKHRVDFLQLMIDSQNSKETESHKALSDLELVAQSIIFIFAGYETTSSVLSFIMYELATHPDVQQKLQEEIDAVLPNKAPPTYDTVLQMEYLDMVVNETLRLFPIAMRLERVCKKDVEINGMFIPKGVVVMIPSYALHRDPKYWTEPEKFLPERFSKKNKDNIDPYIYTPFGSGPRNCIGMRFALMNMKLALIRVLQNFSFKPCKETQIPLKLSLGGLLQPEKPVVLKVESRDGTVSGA

Cc1cc([N+](=O)[O-])ccc1N
inactive: caspase-3 activation [1] 0.789% | outcome [2] | caspase-3 activation [3] -0.2% | caspase-3 activation [4] -2.55% | outcome [5] | Potency [6] | Potency [7]

Cc1ccc(C)c([N+](=O)[O-])c1
inactive: caspase-3 activation [1] 0.386% | outcome [2] | caspase-3 activation [3] -0.213% | caspase-3 activation [4] 0.434% | outcome [8] | Potency [6] | Potency [9] | Potency [7]

C[C@@H]1CC2(OC[C@]3(C)O[C@H]23)O[C@H]2C[C@@]3(C)[C@@H]4CC[C@H]5C(C)(C)C(O[C@@H]6OC[C@@H](O)[C@H](O)[C@H]6O)CC[C@@]56C[C@@]46CC[C@]3(C)[C@@H]12 (some centres not stated)
inactive: caspase-3 activation [1] 2.15% | outcome [2] | caspase-3 activation [3] 2.6% | caspase-3 activation [4] 3.04% | outcome [8] | Potency [6] | Potency [9] | Potency [7]

Cc1cccc([N+](=O)[O-])c1C(=O)O
inactive: caspase-3 activation [1] -0.481% | outcome [2] | caspase-3 activation [3] 1.44% | caspase-3 activation [4] 2.11% | outcome [5] | Potency [6] | Potency [9] | Potency [7]

O=Cc1c(Cl)cccc1Cl
inactive: caspase-3 activation [1] -0.583% | outcome [2] | caspase-3 activation [3] 5.93% | caspase-3 activation [4] 1.92% | outcome [8] | Potency [6] | Potency [9] | Potency [7]

Cc1ccc2nc(-c3ccc(N)cc3)sc2c1S(=O)(=O)O
inactive: caspase-3 activation [1] -3.9% | outcome [2] | caspase-3 activation [3] -4.87% | caspase-3 activation [4] -8.94% | outcome [5] | Potency [6] | outcome [10] | Potency [7]

CCc1ccccc1
inactive: caspase-3 activation [1] -1.29% | outcome [2] | caspase-3 activation [3] 1.3% | caspase-3 activation [4] -0.962% | outcome [8] | Potency [6] | Potency [9] | Potency [7]

Cc1ccccc1C(N)=O
inactive: caspase-3 activation [1] 2.19% | outcome [2] | caspase-3 activation [3] 1.38% | caspase-3 activation [4] 3.64% | outcome [8] | Potency [6] | Potency [9] | Potency [7]

CCCCC(CC)CO (configuration not stated)
inactive: caspase-3 activation [1] -0.254% | outcome [2] | caspase-3 activation [3] 1.2% | caspase-3 activation [4] 1.6% | outcome [8] | Potency [6] | Potency [9] | Potency [7]

Nc1c(Cl)cc(Cl)cc1Cl
inactive: caspase-3 activation [1] 0.75% | outcome [2] | caspase-3 activation [3] 2.86% | caspase-3 activation [4] -0.377% | outcome [8] | Potency [6] | Potency [9] | Potency [7]

CC1CCCO1 (configuration not stated)
inactive: caspase-3 activation [1] -0.0447% | outcome [2] | caspase-3 activation [3] -0.992% | caspase-3 activation [4] -1.6% | outcome [8] | Potency [6] | Potency [9] | Potency [7]

CCNc1cc(O)ccc1C
inactive: caspase-3 activation [1] 0.47% | outcome [2] | caspase-3 activation [3] 1.36% | caspase-3 activation [4] 0.389% | outcome [8] | Potency [6] | outcome [10] | Potency [7]

O=C(Cl)c1c(Cl)cccc1Cl
inactive: caspase-3 activation [1] -0.17% | outcome [2] | caspase-3 activation [3] 0.0127% | caspase-3 activation [4] 0.529% | outcome [8] | Potency [6] | Potency [9] | Potency [7]

CCCCCCC=O
inactive: caspase-3 activation [1] -0.687% | outcome [2] | caspase-3 activation [3] 1.06% | caspase-3 activation [4] -2.62% | outcome [8] | Potency [6] | Potency [9] | Potency [7]

CCOC(=O)OCC
inactive: caspase-3 activation [1] -0.584% | outcome [2] | caspase-3 activation [3] -0.0213% | caspase-3 activation [4] -2.59% | Potency [6] | Potency [9] | Potency [7]

Cc1ccccc1Br
inactive: caspase-3 activation [1] -0.877% | outcome [2] | caspase-3 activation [3] 0.309% | caspase-3 activation [4] -0.786% | outcome [8] | Potency [6] | Potency [9] | Potency [7]

CSc1ccc(C=O)cc1
inactive: caspase-3 activation [1] -0.251% | outcome [2] | caspase-3 activation [3] 2.78% | caspase-3 activation [4] 0.206% | outcome [8] | Potency [6] | Potency [9] | Potency [7]

CC(C)(C)OC=O
inactive: caspase-3 activation [1] 1.35% | outcome [2] | caspase-3 activation [3] 0.183% | caspase-3 activation [4] -1.63% | Potency [6] | Potency [9]

Nc1ccc(F)cc1F
inactive: caspase-3 activation [1] -0.571% | outcome [2] | caspase-3 activation [3] -0.359% | caspase-3 activation [4] 0.487% | Potency [6] | Potency [9] | Potency [7]

CC(C)(c1cc(Br)c(OCC(Br)CBr)c(Br)c1)c1cc(Br)c(OCC(Br)CBr)c(Br)c1 (configuration not stated)
inactive: caspase-3 activation [1] 0.758% | outcome [2] | caspase-3 activation [3] 1.29% | caspase-3 activation [4] 16.5% | outcome [8] | Potency [6] | Potency [9] | Potency [7]

O=C(O)CNC(=O)c1ccc([N+](=O)[O-])cc1
inactive: caspase-3 activation [1] -0.679% | outcome [2] | caspase-3 activation [3] 0.8% | caspase-3 activation [4] -2.43% | Potency [6] | Potency [9] | Potency [7]

Nc1cccc([N+](=O)[O-])c1
inactive: caspase-3 activation [1] -0.828% | outcome [2] | caspase-3 activation [3] 0.491% | outcome [5] | outcome [8] | Potency [6] | Potency [9]

CCCC(Cl)CCCC(Cl)CCC(Cl)CCC(Cl)CCC(Cl)CCCC(Cl)CCC (configuration not stated)
inactive: caspase-3 activation [1] 1.24% | outcome [2] | caspase-3 activation [3] 0.272% | caspase-3 activation [4] -1.03% | outcome [8] | Potency [6] | Potency [9] | Potency [7]

O=C1CCC(=O)O1
inactive: caspase-3 activation [1] 0.974% | outcome [2] | caspase-3 activation [3] 0.691% | caspase-3 activation [4] 0.163% | outcome [5] | Potency [6] | Potency [9] | Potency [7]

CCC(C)O (configuration not stated)
inactive: caspase-3 activation [1] 0.681% | outcome [2] | caspase-3 activation [3] 1.46% | caspase-3 activation [4] -1.23% | outcome [8] | Potency [6] | Potency [9] | Potency [7]

COc1cccc2sc(N)nc12
inactive: caspase-3 activation [1] 1.13% | outcome [2] | caspase-3 activation [3] 0.718% | caspase-3 activation [4] -1.25% | outcome [5] | Potency [6] | outcome [10] | Potency [7]

CCOc1cc(OCC)c(C(C)=O)cc1OCC
inactive: caspase-3 activation [1] -0.248% | outcome [2] | caspase-3 activation [3] 0.345% | caspase-3 activation [4] -0.553% | outcome [5] | Potency [6] | outcome [10] | Potency [7]

CCCCCO
inactive: caspase-3 activation [1] 1.64% | outcome [2] | caspase-3 activation [3] -0.271% | caspase-3 activation [4] -0.0419% | outcome [8] | Potency [6] | Potency [9] | Potency [7]

CCN(Cc1ccccc1)c1ccccc1
inactive: caspase-3 activation [1] -0.109% | outcome [2] | caspase-3 activation [3] 0.0577% | caspase-3 activation [4] -1.67% | outcome [8] | Potency [6] | Potency [9] | Potency [7]

CCOc1ccccc1N
inactive: caspase-3 activation [1] 1.9% | outcome [2] | caspase-3 activation [3] -0.577% | caspase-3 activation [4] -1.95% | outcome [8] | Potency [6] | Potency [9] | Potency [7]

COc1ccc(N=[N+]([O-])c2ccc(OC)cc2)cc1
inactive: caspase-3 activation [1] -3.45% | outcome [2] | caspase-3 activation [3] -3.45% | caspase-3 activation [4] -8.4% | outcome [5] | Potency [6] | Potency [9] | Potency [7]

c1ccsc1
inactive: caspase-3 activation [1] -0.223% | outcome [2] | caspase-3 activation [3] 0.78% | caspase-3 activation [4] -0.842% | outcome [8] | Potency [6] | Potency [9] | Potency [7]

O=Cc1ccccc1Cl
inactive: caspase-3 activation [1] -0.514% | outcome [2] | caspase-3 activation [3] 2.39% | caspase-3 activation [4] 2.31% | outcome [8] | Potency [6] | Potency [9]

CC=C(Cl)Cl
inactive: caspase-3 activation [1] -0.275% | outcome [2] | caspase-3 activation [3] 0.108% | caspase-3 activation [4] 0.136% | outcome [8] | Potency [6] | Potency [9]

c1ccc2[nH]cnc2c1
inactive: caspase-3 activation [1] 0.6% | outcome [2] | caspase-3 activation [3] -0.984% | caspase-3 activation [4] -0.791% | outcome [8] | Potency [6] | Potency [9] | Potency [7]

CC=O
inactive: caspase-3 activation [1] 1.5% | outcome [2] | caspase-3 activation [3] 1.97% | caspase-3 activation [4] 2.27% | Potency [6] | Potency [9] | Potency [7]

C=C(C)OC(C)=O
inactive: caspase-3 activation [1] -0.109% | outcome [2] | caspase-3 activation [3] 2.67% | outcome [5] | Potency [6] | Potency [9] | Potency [7]

Cc1c(N)cccc1[N+](=O)[O-]
inactive: caspase-3 activation [1] 0.18% | outcome [2] | caspase-3 activation [3] -0.123% | outcome [5] | outcome [8] | Potency [6] | Potency [9] | Potency [7]

CC(=O)OC(C)=O
inactive: caspase-3 activation [1] 0.184% | outcome [2] | caspase-3 activation [3] -0.382% | outcome [5] | Potency [6] | Potency [9] | Potency [7]

Cc1cccc2sc(N)nc12
inactive: caspase-3 activation [1] -0.691% | outcome [2] | caspase-3 activation [3] -0.522% | outcome [5] | Potency [6] | Potency [9] | Potency [7]
